Measurements taken from PubChem BioAssay (NCI).
This is part of a sample that, as a whole, favours compounds with a hit. Of some 83,000 tested, about 20% had one in any assay.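 Interpretation: 100, growth as untreated; towards 0, rising growth inhibition; 0, no net growth; 0 to -100, cell death. Compounds scoring below 10 were considered active.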 A number with no mark means an inactive call. Calls of active or inactive are those of the source.

Tested on: NCI-H322M lung
Experiment: NCI-60 one-dose screen, 48 h (100 = growth as untreated, 0 = no growth, -100 = all killed)
Conditions: 10 µM unless noted

Q: Which growth does the source give for CS(=O)(=O)Nc1cc(-c2ccc3ncc(C#N)c(NCc4cccc(F)c4)c3c2)cnc1Cl here?
A: 12.5%

Q: With COc1ccc(NC(=O)Nc2ccc3c(ccn3C(=O)c3cccc(F)c3)c2)cc1 as the compound, how does the growth read?
A: 95.1%

Q: O=C(CNc1nc(-c2cccc([N+](=O)[O-])c2)cs1)Nc1cccc([N+](=O)[O-])c1 was tested. Which growth did it give?
A: 58.9%

Q: O=C(/C=C/c1ccc(F)cc1)c1ccc(O)cc1 was tested. Which growth did it give?
A: 121%

Tested on: HOP-62 NSCLC
Experiment: as above
Conditions: 10 µM unless noted

Q: How did the growth turn out when O=[N+]([O-])c1cc(/C=N/Nc2nc(N/N=C/c3ccc(Cl)c([N+](=O)[O-])c3)nc(N3CCCCC3)n2)ccc1Cl was run?
A: 43.7%

Q: C#Cc1nc(C(C)=O)cs1 was tested. Which growth did it give?
A: 103%

Q: How did the growth turn out when O=C1[C@H]2Cc3c([nH]c4ccccc34)[C@@H](c3c(Cl)cccc3Cl)N2C(=O)CN1C1CCN(CC2CCCCC2)CC1 was run?
A: 93.3%

Q: For O=C1Nc2ccccc2/C1=C/c1ccc(COCC2CO2)n1-c1ccc(O)cc1 (configuration not stated), which growth is on record?
A: 105%

Q: Which growth does the source give for CCOc1ccc(NC2=C(Cl)C(=O)c3nc(C)ccc3C2=O)cc1 here?
A: 72.1%

Q: For O=S(=O)(NCCCNc1nccc(-c2[nH]c(-c3ccccc3)nc2-c2ccc(Cl)c(O)c2)n1)c1cccc(F)c1, which growth is on record?
A: 75.2%

Q: CN1CCN(Cc2ccc(NC(=O)c3cncc(C#Cc4cnc5ccc(OCC6(C)COC6)nn45)c3)cc2C(F)(F)F)CC1 was tested. Which growth did it give?
A: -69.4% (active)

Q: For COc1cc2c(cc1OC)C(Sc1ccc(F)cc1)c1c(nc(N)c(C#N)c1N)O2 (configuration not stated), which growth is on record?
A: 10.5%

Q: With Cc1nc(-c2ccccc2O)ccc1C(=O)N=Nc1c(O)[nH]c2ccc(Br)cc12 as the compound, how does the growth read?
A: 84.3%

Q: How did the growth turn out when COc1cc(-c2nnc(SCc3ccc(O)c4ncccc34)n2-c2ccccc2)cc(OC)c1OC was run?
A: 6.41% (active)

Q: How did the growth turn out when NS(=O)(=O)c1ccc(-n2cc(CN3CCCCC3)nn2)cc1 was run?
A: 106%

Q: COc1cc(/C=C2\C(=O)Nc3ccccc32)ccc1OCc1ccc(Cl)cc1 was tested. Which growth did it give?
A: 101%

Q: Cc1ccc(-c2nnc(SCc3ccc(O)c4ncccc34)o2)cc1 was tested. Which growth did it give?
A: 19.7%

Q: COc1ccccc1NCc1cccn1Cc1ccc(F)cc1 was tested. Which growth did it give?
A: 92%

Q: CCN1CCN(Cc2ccc(C(=O)Nc3ccc(C)c(Oc4ccc(-c5[nH]nc6ncnc(N)c56)cc4)c3)cc2C(F)(F)F)CC1 was tested. Which growth did it give?
A: 103%

Q: CCOC(=O)c1c(NC(=O)c2ccccc2C(F)(F)F)sc2c1CCC(=O)C2 was tested. Which growth did it give?
A: 64.8%

Q: How did the growth turn out when CN1CCN(c2ccc(/C=N/n3cnc4oc(-c5ccccc5)cc4c3=N)cc2)CC1 was run?
A: 84.2%

Q: How did the growth turn out when Cn1ccnc1C(=O)/C=C/c1ccc(CNC(=O)c2ccc(S(F)(F)(F)(F)F)cc2)cc1 was run?
A: 17.5%

Q: How did the growth turn out when COc1ccc(NC2=C(Cl)C(=O)c3nc(C)ccc3C2=O)cc1OC was run?
A: 110%

Q: How did the growth turn out when CCc1nn2c(C)cc(C)nc2c1Cc1ccc(/C=C/CN2CCN(CCOCCOCCN3CCN(C/C=C/c4ccc(Cc5c(CC)nn6c(C)cc(C)nc56)cc4)CC3)CC2)cc1 was run?
A: 18.7%

Q: How did the growth turn out when COc1c(N2CC3CCCNC3C2)c(F)cc2c(=O)c(C(=O)N/N=C/c3c[nH]c4ccccc34)cn(C3CC3)c12 (configuration not stated) was run?
A: 109%

Q: With CC(=O)c1nnn(-c2c(C(=O)n3nc(C)cc3C)sc(=S)n2-c2ccccc2)c1C as the compound, how does the growth read?
A: 107%

Q: Which growth does the source give for CCCCc1nc(/C=N/Nc2nc(Nc3ccccc3)nc(Nc3ccc(S(N)(=O)=O)cc3)n2)c(Cl)[nH]1 here?
A: 101%

Q: With O=C(CNc1nc(-c2cccc([N+](=O)[O-])c2)cs1)Nc1cccc(Cl)c1 as the compound, how does the growth read?
A: 96.6%

Q: O=C(CSc1nnc(-c2ccc(Cl)cc2)n1-c1ccccc1)Nc1ccc(Br)cc1 was tested. Which growth did it give?
A: -11.9% (active)

Q: With Cn1ccnc1C(=O)/C=C/c1ccc(NC(=O)c2c(F)c(F)c(F)c(F)c2F)cc1 as the compound, how does the growth read?
A: 120%

Q: For CNC(=O)c1cc(N2CCc3cc(NC(=O)Nc4ccc(Cl)c(C(F)(F)F)c4)ccc32)ccn1, which growth is on record?
A: 85.1%

Q: With COc1c(N2CC3CCCNC3C2)c(F)cc2c(=O)c(C(=O)N/N=C/c3ccccc3)cn(C3CC3)c12 (configuration not stated) as the compound, how does the growth read?
A: 96.6%

Q: With C[C@H](CCC(=O)NCc1ccc(C(=O)Nc2ccccc2N)cc1)[C@H]1CC[C@H]2[C@@H]3[C@@H](O)C[C@@H]4C[C@H](O)CC[C@]4(C)[C@H]3CC[C@]12C as the compound, how does the growth read?
A: 58.3%

Q: COc1c(N2CC3CCCNC3C2)c(F)cc2c(=O)c(C(=O)N/N=C/c3ccc4c(c3)OCO4)cn(C3CC3)c12 (configuration not stated) was tested. Which growth did it give?
A: 101%

Q: For O=S(=O)(NCCCNc1nccc(-n2cnc3ccccc32)n1)c1ccc(C(F)(F)F)cc1, which growth is on record?
A: 87.1%

Q: With C=CCn1c(SCC(=O)Nc2ccc(C(=O)/C=C/c3cc(OC)c(OC)c(OC)c3)cc2)nnc1-c1c[nH]c2ccccc12 as the compound, how does the growth read?
A: 70.5%

Q: Which growth does the source give for Brc1ccccc1/C=N/Nc1nc(N/N=C/c2ccccc2Br)nc(N2CCOCC2)n1 here?
A: 108%

Q: COc1ccc(-c2cc(-c3ccc(Cl)cc3)c(C#N)c(=O)n2Cc2ccc(C(=O)O)cc2)cc1 was tested. Which growth did it give?
A: 78.6%

Q: With CS(=O)(=O)Nc1cc(-c2ccc3ncc(C#N)c(NCc4cccc(F)c4)c3c2)cnc1Cl as the compound, how does the growth read?
A: -6.39% (active)

Q: COc1ccc(NC(=O)Nc2ccc3c(ccn3C(=O)c3cccc(F)c3)c2)cc1 was tested. Which growth did it give?
A: 91%

Q: With O=C(CNc1nc(-c2cccc([N+](=O)[O-])c2)cs1)Nc1cccc([N+](=O)[O-])c1 as the compound, how does the growth read?
A: 17.3%

Q: O=C(/C=C/c1ccc(F)cc1)c1ccc(O)cc1 was tested. Which growth did it give?
A: 107%
